# This is a sample that favours compounds with a hit; in the whole collection about 3.6% have one here.
# pS6 MEF inh: Acumen qHTS Assay for Inhibitors of the mTORC1 Signaling Pathway in MEF (Tsc2-/-, p53-/-) Cells: Sytravon; Tsc2-/- p53-/- MEF, phospho-rpS6 immunofluorescence/PI, 24 h; Potency, µM (top dose mostly 38.3 µM), inactives show at the top dose activity change, negative = inhibition, usual class: inhibitors; 0.78% of 44,000 active; AID 493208, 2011;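 further: potency means the concentration at half of the fitted maximal effect; plate controls were DMSO for no effect and rapamycin for full effect; nearly all actives have a fitted effect of over 50% in size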
#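 Read-out: phospho-S6 Alexa-488 intensity over PI intensity per well, scored as % active cells using thresholds from rapamycin (7.5 nM) and DMSO controls. Tsc2-/-, p53-/- MEFs exposed to compound for 24 h; PI cell count recorded as viability.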
# NTMT1 inhibitor: Primary qHTS for Inhibitors of N-terminal methyltransferase 1 (NTMT1): MTaseGlo Assay | Potency, µM (series often up to 114 µM), for inactives: at the top dose activity change, negative = inhibition, usual class: inhibitors | NTMT1 MTase-Glo SAH luminescence, purified enzyme | N-terminal Xaa-Pro-Lys N-methyltransferase 1 (Homo sapiens), Q9BV86 | 2.5% of 59,000 active | AID 1645870, 2021;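 further: potency means the concentration at half of the fitted maximal effect; plate controls were DMSO vehicle for no effect and no enzyme for full effect; nearly all actives have a fitted effect of over 65% in size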
# Target sequence (Q9BV86 whole entry, looked up): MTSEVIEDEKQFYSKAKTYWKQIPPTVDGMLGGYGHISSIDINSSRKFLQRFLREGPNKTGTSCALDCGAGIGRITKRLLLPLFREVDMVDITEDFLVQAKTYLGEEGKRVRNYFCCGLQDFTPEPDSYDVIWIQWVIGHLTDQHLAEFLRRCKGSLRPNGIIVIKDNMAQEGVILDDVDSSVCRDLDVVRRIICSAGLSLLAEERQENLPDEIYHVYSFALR
# GALC G270D act: A Novel Cell-Based Assay to Identify Small Molecules for B -Galactocerebrosidase. Potency, µM (highest dose often 57.5 µM), hits mostly activators. 0.1% of 45,000 active. 145M-Twi-hGALC-G270D cells (Twitcher mouse brain line with human GALC G270D), HMU-beta-Gal fluorescence, 48 h. P54803; further: potency means the concentration at half of the fitted maximal effect; 0% is about no effect; nearly all actives have a fitted effect of over 65% in size
#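 Fluorogenic HMU-b-Gal hydrolysis (0.1 mM final, pH 5.2 citrate-phosphate with 1 mg/mL sodium taurocholate; carbonate stop buffer) measures mutant GALC activity after compound treatment of live 145M-Twi Twitcher brain cells stably carrying human GALC-G270D, with wild-type GALC line alongside; activation sought.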
# PMP22 txn prim: Cell-based coincidence reporter assay to measure PMP22 gene transcription in S16 Pmp22-F2sN cells - Primary screen; S16 Pmp22-F2sN Schwann cells, FLuc/NLuc coincidence luminescence, 24 h; Potency, µM (series often up to 57.5 µM), inactives show at the top dose activity change, negative = inhibition, hits mostly inhibitors; 2% of 43,000 active; AID 1508649, 2021; active means clear falling dose curves in both reporters; inconclusive means both reporters move, but less clearly or upward; inactive means either reporter flat; the % is the NLuc reporter signal; further: potency means the concentration at half of the fitted maximal effect; on the % scale 0 is the no-effect control and ±100 the full control effect
#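 S16(c9) Schwann cells with FLuc/NLuc coincidence reporter in the Pmp22 3' UTR; compounds pin-transferred, 24 h at 37C. Dual-luciferase read: FLuc first, then NLuc after Stop&Glo, each 10 min at room temperature.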
# SKOV3 invasion: Primary qHTS assay for Inhibitors of ovarian cancer metastasis using an organotypic tumor microenvironment (TME) model | SKOV3ip1-GFP adhesion/invasion on 3D omental model, fluorescence | Potency, µM (top dose mostly 45.8 µM), inactives show at the top dose activity change, negative = inhibition, most hits filed as inhibitors | 0.1% of 46,000 active;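 further: potency means the concentration at half of the fitted maximal effect; plate controls were DMSO wells for no effect and tomatine positive control wells for full effect; nearly all actives have a fitted effect of over 65% in size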
#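 Primary human omental fibroblast/mesothelial 3D culture pre-formed 48 h. SKOV3ip1-GFP cells added with compounds (0.36-46 umol/L), incubated 2 h RT/16 h 37 C, fixed; GFP cells quantified at 488/509 nm.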
# S16 viability: Cell viability qHTS assay in S16 Pmp22-F2sN cells; S16 Pmp22-F2sN Schwann cells viability, CellTiter-Glo, 24 h; 0.48% of 43,000 active; AID 1508642, 2021; Potency, µM (series often up to 57.5 µM), for inactives: top-dose activity change, negative = cytotoxicity, usual class: cytotoxic; further: potency means the concentration at half of the fitted maximal effect; on the % scale 0 is the no-effect control and ±100 the full control effect; nearly all actives have a fitted effect of over 65% in size
#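 Used to flag compounds lowering reporter output through toxicity, this quantitative HTS measures ATP-based CellTiter-Glo luminescence in S16 Pmp22-F2sN Schwann cells after 24 h compound exposure at 37C.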
# NLuc saturating: Biochemical NLuc saturation counterscreen for small molecule modulators of PMP22 gene expression - Nano-Glo assay. shares compounds with PMP22 txn prim. Secreted NLuc enzyme (filtered S16 cell medium), Nano-Glo luminescence. Potency, µM (series often up to 57.5 µM), for inactives: top-dose activity change, negative = inhibition, usual class: inhibitors. 4% of 690 active; further: potency means the concentration at half of the fitted maximal effect; on the % scale 0 is the no-effect control and ±100 the full control effect
# NLuc Km counter: Biochemical coelenterazine-based NLuc counterscreen for small molecule modulators of PMP22 gene expression - Km assay | shares compounds with PMP22 txn prim | secreted NLuc enzyme, coelenterazine luminescence, Km conditions | Potency, µM (titrated, usually from 57.5 µM), without a hit: at the top dose activity change, negative = inhibition, usual class: inhibitors | 5% of 690 active | AID 1508639, 2021; further: potency means the concentration at half of the fitted maximal effect; on the % scale 0 is the no-effect control and ±100 the full control effect
# FLuc counter: Biochemical FLuc counterscreen for small molecule modulators of PMP22 gene expression; shares compounds with PMP22 txn prim; purified P. pyralis FLuc, luminescence, 10 min; Potency, µM (top dose mostly 57.5 µM), without a hit: top-dose activity, negative = inhibition, hits mostly inhibitors; 690 tested, under 10 active; AID 1508640, 2021; further: % of control where 0% means no effect
# Target sequence (P08659 whole entry, looked up): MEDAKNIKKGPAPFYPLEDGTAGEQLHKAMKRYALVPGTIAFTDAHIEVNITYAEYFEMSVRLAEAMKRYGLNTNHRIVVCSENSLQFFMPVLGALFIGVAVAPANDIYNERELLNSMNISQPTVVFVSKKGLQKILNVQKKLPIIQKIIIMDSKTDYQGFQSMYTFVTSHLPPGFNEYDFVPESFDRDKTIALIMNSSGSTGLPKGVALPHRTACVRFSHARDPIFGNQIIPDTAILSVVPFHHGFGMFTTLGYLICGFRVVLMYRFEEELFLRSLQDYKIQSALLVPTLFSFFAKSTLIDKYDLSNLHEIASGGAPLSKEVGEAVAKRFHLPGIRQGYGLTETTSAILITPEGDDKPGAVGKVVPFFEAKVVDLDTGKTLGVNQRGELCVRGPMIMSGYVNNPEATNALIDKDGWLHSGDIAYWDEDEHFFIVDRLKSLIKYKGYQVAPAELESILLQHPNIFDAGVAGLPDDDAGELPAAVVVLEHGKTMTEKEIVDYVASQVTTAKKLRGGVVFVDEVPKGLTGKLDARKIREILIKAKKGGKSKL
# S16 viab conf: Cell viability qHTS assay in S16 Pmp22-F2sN cells - Confirmatory screen. shares compounds with PMP22 txn prim. S16 Schwann cells viability, CellTiter-Glo ATP luminescence, 24 h. Potency, µM (titrated, usually from 57.5 µM), without a hit: at the highest dose activity change, negative = viability loss, hits mostly cytotoxic. 7% of 690 active. AID 1508641, 2021; further: potency means the concentration at half of the fitted maximal effect; on the % scale 0 is the no-effect control and ±100 the full control effect
# PMP22 txn conf: Cell-based coincidence reporter assay to measure PMP22 gene transcription in S16 Pmp22-F2sN cells - Confirmatory screen; shares compounds with PMP22 txn prim; S16 Schwann cells Pmp22-F2sN, dual luciferase, 24 h; Potency, µM (highest dose often 57.5 µM), without a hit: top-dose activity change, negative = inhibition, actives largely listed as inhibitors; 22% of 690 active; AID 1508646, 2021; active means clear falling dose curves in both reporters; inconclusive means both reporters move, but less clearly or upward; inactive means either reporter flat; the % is the FLuc reporter signal; further: potency means the concentration at half of the fitted maximal effect
# * hit, by the source's call; i = inactive; u = inconclusive; x = no result given; ! = not confirmed by another sample; [ ] = dose if it differs, or a comment. Unless noted, the call rests on the fitted dose curve; in most records, active means well fitted curve in the direction sought with a large enough effect; inconclusive means small, poorly fitted or top-dose-only effect, or another doubt; inactive means no such curve, though single readings can be large; an effect the other way counts as inactive or inconclusive.
SMILES,pS6 MEF inh,NTMT1 inhibitor,GALC G270D act,PMP22 txn prim,SKOV3 invasion,S16 viability,others
COc1ccc(OC)c(-n2cnc3cc(C(=O)NC4CCCC4)ccc32)c1,0%,4%,i,-4%,2%,3%,
O=c1cc(-c2cccc3c2Sc2ccccc2S3)oc(N2CCOCC2)c1,x,u,x,x,-13%,x,
CCOC(=O)c1c(NC(=O)/C=C/c2ccc(OC)c(OC)c2)sc(C(C)=O)c1C,-4%,5%,i,-6%,-9%,4%,
CCS(=O)(=O)c1ccc(OC)c(C(=O)OC)c1,x,-11%[57.5 µM],i,x,x,x,
CCNc1nc2c(c(=O)n(C)c(=O)n2C)n1Cc1ccc(F)cc1,u,3%,i,u,-1%,u,
COc1cccc(CNC(=O)c2cc3c(=O)n(C)c4ccccc4c3n2C)c1,2%,10%,i,13µM*,-13%,14%,NLuc saturating=-9%;NLuc Km counter=-2%;FLuc counter=5%;S16 viab conf=-14%;PMP22 txn conf=u
CCc1ccccc1NC(=O)Cn1nc(CC)n2c(cc3sccc32)c1=O,-5%,-3%,i,-42%,12%,5%,NLuc saturating=-7%;NLuc Km counter=-7%;FLuc counter=10%;S16 viab conf=9%;PMP22 txn conf=u
Cc1ccc(-n2nc3c(N4CCC(C(=O)NCCC(C)C)CC4)nnc(C)c3c2C)cc1,-2%,u,i,6.2µM*,6%,-27%,NLuc saturating=-9%;NLuc Km counter=-3%;FLuc counter=1%;S16 viab conf=-7%;PMP22 txn conf=u
O=C(C=CC#Cc1cccc(NS(=O)(=O)c2ccccc2)c1)NO,x,5%[57.5 µM],x,x,-10%,x,
CCOC(=O)c1ccccc1NC(=O)Cn1c(=O)n(Cc2ccccc2)c(=O)c2c(C)c(C)sc21,u,5%,i,18µM*,-1%,-7%,NLuc saturating=-10%;NLuc Km counter=-4%;FLuc counter=10%;S16 viab conf=6%;PMP22 txn conf=18%
C=C1CCC2[C@](C)(CO)CCC[C@@]2(C)[C@@H]1CCC1=CCOC1=O (stereo not given in full),x,12%[29.8 µM],x,x,x,x,
Cc1csc(CNc2ncnc3ccc(-c4ccc5c(ccn5C)c4)cc23)c1,x,-3%,x,x,x,x,
Cc1ccc(C)n1-c1cccc(C(=O)O)c1,x,2.2µM*,x,x,x,x,
Cc1c2cnn(CC(=O)O)c(=O)c2c(C)n1Cc1cccc(Cl)c1,2%,28%,i,8%,-7%,8%,
Cn1c(=O)c2c(nc(NCc3ccccc3)n2Cc2ccc(Cl)c(Cl)c2)n(C)c1=O,-12%,-1%,i,14µM*,-3%,-24%,NLuc saturating=-9%;NLuc Km counter=u;FLuc counter=-2%;S16 viab conf=-25%;PMP22 txn conf=u
Cc1ccc(Nc2cc(C)nc(-n3nc(C)cc3C)n2)cc1,-17%,4%,i,u,i,u,
C[C@H]1CC(=O)C2=C(C1)C(O)C(O)[C@@]1(O)[C@H]2C(=O)c2cccc(O)c2[C@@H]1O (stereo not given in full),x,11%[29.8 µM],x,x,x,x,
Nc1ccc(NC(=O)Nc2nnc(-c3ccncc3)s2)cc1C(F)(F)F,x,-7%[57.5 µM],x,x,x,x,
CCn1c(=O)c2cc(C(=O)NC3CCC(C)CC3)sc2c2ccccc21 (stereo not given),-10%,4%,i,17µM*,i,u,NLuc saturating=u;NLuc Km counter=-19%;FLuc counter=-3%;S16 viab conf=18%;PMP22 txn conf=-7%
O=C1/C(=C/c2ccc(O)c(O)c2)Oc2ccccc21,x,28µM*,x,x,x,x,
O=C(O)C1C2C(=O)N(c3ccccc3)C[C@@]23C=C[C@@H]1O3 (stereo not given in full),x,-1%,x,x,x,x,
CC(C)C[C@H](NC(=O)c1cc2ccccc2s1)C(=O)N1CCN(C(=O)[C@H](CO)NS(=O)(=O)c2ccc(Cl)cc2Cl)CC1,x,u,x,x,3%,x,
Cc1ccccc1-n1c(SCC(=O)c2ccccc2)nnc1-c1ccc(F)cc1,u,-7%,i,18µM*,-7%,u,NLuc saturating=1.4µM*;NLuc Km counter=1.7µM*;FLuc counter=4%;S16 viab conf=-4%;PMP22 txn conf=u
COc1ccc(-c2nc(-c3ccc(-c4cccc(Cl)c4)o3)[nH]c2-c2ccc(OC)cc2)cc1,x,1%[57.5 µM],x,x,x,x,
Cc1ccc(-n2nc3c(N4CCC(C(=O)NCCc5ccccc5C)CC4)nnc(C)c3c2C)cc1,-1%,-18%,i,9.5µM*,u,u,NLuc saturating=-16%;NLuc Km counter=-4%;FLuc counter=-9%;S16 viab conf=24µM*;PMP22 txn conf=u

# Screening data from PubChem.
